Here are results for 12 compounds from PubChem BioAssay (NCI).

This is part of a sample that, as a whole, favours compounds with a hit. Of some 83,000 tested, about 20% had one in any assay.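 Single-concentration screen, 48 h exposure, 96-well plates. Endpoint: percent growth. Below 10 = active.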 Unmarked numbers belong to inactive results. The source made the active and inactive calls.

The assay deals with T-47D breast. As to the kind of experiment: NCI-60 one-dose screen, 48 h (100 = growth as untreated, 0 = no growth, -100 = all killed). The following applies: 10 µM unless noted.
`COc1cccc([C@H]2c3[nH]c4ccccc4c3C[C@H]3C(=O)N(CCCCCCC(=O)NO)CC(=O)N23)c1`: the growth was 31.5%.

Turning to `Clc1ccc(CNc2c3ccccc3nc3ccccc23)cc1`, the growth was 43.4%.

Consider `COC(=O)c1c2c(c(C)[n+]([O-])c1C)C(=O)C=C(NCc1ccc(Br)cc1)C2=O`, for which the growth is -42.8% (active).

Regarding `COc1ccc(C/C(C)=C(/c2ccc(OCCN3CCCCC3)cc2)c2ccc(OC(=O)NCc3ccccc3)cc2)cc1`, the growth was -82.3% (active).

Turning to `O=C1c2cccc(NCCN=Cc3cc(O)ccc3O)c2C(=O)c2c(NCCN=Cc3cc(O)ccc3O)cccc21`, the growth is -2.29% (active).

Consider `CS(=O)(=O)c1cccc(-c2c(-c3cccc(OS(N)(=O)=O)c3)nc3sccn23)c1`, for which the growth is 79.3%.

As for `CCCCC[C@@H]1Cc2cc(O)c(C(=O)O)c3c2[C@H](C[C@]2(OC[C@@H](CC(=O)[C@@](C)(CC)C(=O)OC)[C@@H]2C)O3)O1`, the growth was 98.5%.

For the compound `Cc1ccc(Cl)cc1Nc1nc(C(F)(F)F)ccc1C(=O)N/N=C/c1cccnc1`, the growth is 32.9%.

Consider `CCCC(O)Cn1ncc(C(=O)OCC)c1NC(=O)NCc1ccccc1F` (configuration not stated), for which the growth was 87.2%.

As for `COc1ccc(-c2nc(/C=C3\SC(=NCc4ccccc4)NC3=O)c3ccccn23)cc1`, the growth is -67% (active).

For the compound `COc1cccc(NC(=O)Cn2cc(CN3CCN(c4ccnc5cc(Cl)ccc45)CC3)nn2)c1`, the growth was 70.7%.

Consider `CO[C@H]1/C=C(/C)CCC[C@H](C)[C@H](O)[C@@H](C)C(=O)C(C)(C)[C@@H](O)CC(=O)O[C@@H]1/C(C)=C/c1csc(C)n1`, for which the growth is 42.3%.
